Source: PubChem BioAssay
The source made the active and inactive calls. Unless noted, how the calls were made is not given here.

Legend:
[1] = HepG2 liver cancer cell viability effects, profiling panel, resazurin fluorescence, 24 h, PK04 Diversity Set (AID 1172); settings: higher = more signal
[2] = basal S. cerevisiae growth modulation, no modifier, primary screen, OD600, strain BY4716, 24 h, basal condition (AID 1173); settings: OD600, 24 h, higher = more signal, called active from +8 up or from −8 down
[3] = MM1S myeloma cell viability, profiling panel, resazurin fluorescence, basal, 24 h, PK04 Diversity Set (AID 1174); settings: higher = more signal, called active from +8 up or from −8 down;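 further: MM1S multiple myeloma cell line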
[4] = target: Dihydroorotate dehydrogenase (quinone), mitochondrial (Plasmodium falciparum (isolate 3D7)) (UniProt Q08210); assay: PfDHODH enzyme inhibitors, primary screen, biochemical, C-terminal His tag, absorbance 600 nm (AID 1175); settings: DCIP absorbance 600 nm, higher = more signal, called active from +8 up or from −8 down;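 further: recombinant parasite enzyme with a five histidine tag at its C terminus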
Sequence of Dihydroorotate dehydrogenase (quinone), mitochondrial (Plasmodium falciparum (isolate 3D7)) (Q08210 whole entry, looked up): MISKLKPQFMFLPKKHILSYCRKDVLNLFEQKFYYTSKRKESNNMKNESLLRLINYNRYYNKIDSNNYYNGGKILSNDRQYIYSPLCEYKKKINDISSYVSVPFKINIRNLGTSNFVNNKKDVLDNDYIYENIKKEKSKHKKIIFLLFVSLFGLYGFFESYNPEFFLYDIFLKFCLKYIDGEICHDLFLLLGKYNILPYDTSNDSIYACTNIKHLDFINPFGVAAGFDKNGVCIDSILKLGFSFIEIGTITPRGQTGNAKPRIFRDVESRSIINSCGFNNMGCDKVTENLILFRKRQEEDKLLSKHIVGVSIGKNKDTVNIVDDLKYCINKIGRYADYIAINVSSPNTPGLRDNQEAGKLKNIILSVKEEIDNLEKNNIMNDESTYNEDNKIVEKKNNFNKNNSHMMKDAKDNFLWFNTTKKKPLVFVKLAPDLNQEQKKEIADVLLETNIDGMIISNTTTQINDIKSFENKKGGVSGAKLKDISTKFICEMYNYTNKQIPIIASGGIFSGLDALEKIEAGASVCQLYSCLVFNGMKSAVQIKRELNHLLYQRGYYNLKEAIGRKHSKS

[5] = P. aeruginosa biofilm formation inhibitors, primary screen, strain PAO1, LB-PBS medium, absorbance 600 nm (AID 1176); settings: P. aeruginosa PAO1 growth/biofilm, A600, 12 h; higher = more signal
[6] = S. cerevisiae RM11-1a growth modifiers, primary screen, strain RM11-1a, OD600, basal, 24 h (AID 1177); settings: OD600, 24 h, higher = more signal, called active from +8 up or from −8 down;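 further: cultures grown under basal conditions with no added stressor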
[7] = E. coli acrAB mutant growth effects, primary screen, E. coli filamentation inducers, strain DRC39, OD650, 24 h (AID 1178); settings: higher = more signal, called active from +8 up or from −8 down;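 further: growth measured as culture turbidity by optical density at 650 nm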
[8] = E. coli acrAB mutant growth effects, primary screen, E. coli filamentation inducers, strain DRC39, OD650, 48 h (AID 1179);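 further: screen aims at cell division blockers that make cells filament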; settings: E. coli DRC39 delta-acrAB growth, higher = more signal, called active from +8 up or from −8 down
[9] = RPMI8226 myeloma cell viability, profiling panel, resazurin fluorescence, basal, 24 h, PK04 Diversity Set (AID 1180); settings: higher = more signal;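 further: RPMI8826 multiple myeloma cell line at 5000 cells per well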
[10] = target: E3 ubiquitin-protein ligase XIAP (Homo sapiens) (UniProt P98170); assay: XIAP binders, primary screen, biophysical, small-molecule microarray, fluorescence 635 nm (AID 1181); settings: small-molecule microarray binding, higher = more signal;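 further: score merges 667 nm emission and signal to noise over triplicate slides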
Sequence of E3 ubiquitin-protein ligase XIAP (Homo sapiens) (P98170 whole entry, looked up): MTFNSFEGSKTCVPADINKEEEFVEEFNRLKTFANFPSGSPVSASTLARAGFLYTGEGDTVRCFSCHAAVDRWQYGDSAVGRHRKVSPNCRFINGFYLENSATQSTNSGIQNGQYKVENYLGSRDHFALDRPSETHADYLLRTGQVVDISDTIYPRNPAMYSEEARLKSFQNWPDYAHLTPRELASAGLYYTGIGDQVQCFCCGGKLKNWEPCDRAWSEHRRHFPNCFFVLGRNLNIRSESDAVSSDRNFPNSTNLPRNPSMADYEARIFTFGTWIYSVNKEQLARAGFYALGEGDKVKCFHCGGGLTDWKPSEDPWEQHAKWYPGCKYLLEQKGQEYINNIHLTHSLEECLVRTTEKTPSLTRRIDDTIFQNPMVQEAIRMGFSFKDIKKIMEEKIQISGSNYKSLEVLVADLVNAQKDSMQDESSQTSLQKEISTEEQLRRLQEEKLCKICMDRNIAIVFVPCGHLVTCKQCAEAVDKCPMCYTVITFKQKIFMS

[11] = test system: XIP peptide (Xip251-270) binding; assay: small-molecule binders of XIP peptide, primary screen, biochemical, small-molecule microarray, fluorescence 635/667 nm, 0.1 µg/mL protein (AID 1182); settings: fluorescent protein binding, 635 nm, higher = more signal, called active from +8 up or from −8 down
XIP peptide (Xip251-270) = assay: small-molecule binders of XIP peptide, primary screen, biochemical, small-molecule microarray, fluorescence 635/667 nm, 0.5 µg/mL protein (AID 1183); settings: small-molecule microarray binding, fluorescence 635 nm; higher = more signal
[12] = Plasmodium falciparum growth inhibition, primary screen, strain 3D7, DAPI fluorescence, 100 nL (AID 1184);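 further: parasites grown inside human red blood cells in medium with human serum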; settings: P. falciparum 3D7 growth, 3 d, higher = more signal
[13] = target: Homeobox protein Hox-A13 (Mus musculus) (UniProt Q62424); assay: inhibitors of HoxA13-DNA binding, primary screen, biochemical, fluorescence polarization, labeled oligonucleotide (AID 1185); settings: 15 min, higher = more signal, called active from +8 up or from −8 down
Sequence of Homeobox protein Hox-A13 (Mus musculus) (Q62424 whole entry, looked up): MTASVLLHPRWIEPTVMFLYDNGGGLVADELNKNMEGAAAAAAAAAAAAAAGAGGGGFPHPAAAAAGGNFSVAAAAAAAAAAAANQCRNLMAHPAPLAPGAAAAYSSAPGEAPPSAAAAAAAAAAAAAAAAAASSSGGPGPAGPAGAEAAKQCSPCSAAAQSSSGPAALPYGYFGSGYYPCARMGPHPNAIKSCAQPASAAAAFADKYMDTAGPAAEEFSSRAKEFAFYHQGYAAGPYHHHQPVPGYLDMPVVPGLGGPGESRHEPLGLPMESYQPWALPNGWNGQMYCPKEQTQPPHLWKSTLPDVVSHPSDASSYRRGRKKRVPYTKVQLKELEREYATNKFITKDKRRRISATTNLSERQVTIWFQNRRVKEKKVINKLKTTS

[14] = inhibitors of hydroxyurea-induced Chk1 phosphorylation, primary screen, imaging, HeLa, phospho-Chk1 antibody, percent positive cells (AID 1186); settings: hydroxyurea-induced phospho-Chk1 immunofluorescence imaging, higher = more signal
[15] = inhibitors of hydroxyurea-induced Chk1 phosphorylation, primary screen, imaging, HeLa, phospho-Chk1 nuclear intensity (AID 1187); settings: hydroxyurea-induced phospho-Chk1 immunofluorescence imaging, higher = more signal

Compound	z-score [1]	z-score [2]	z-score [3]	composite z-score [4]	z-score [5]	z-score [6]	z-score [7]	z-score [8]	z-score [9]	composite z-score [10]	composite z-score [11]	composite z-score (XIP peptide (Xip251-270))	z-score [12]	z-score [13]	z-score [14]	z-score [15]
C=CCNC(=O)[C@H]1[C@@H]2C(=O)O[C@@H](c3ccccc3)[C@@H](c3ccccc3)N2[C@@H](c2ccccc2OCCO)[C@]12C(=O)N(C(=O)OCCOC)c1ccc(C#CC3(O)CCCCCC3)cc12	-0.536	-0.0911 (inactive)	-3.39 (inactive)	-1.12 (inactive)	2.42 (inactive)	0.0382 (inactive)	0.0979 (inactive)	0.975 (inactive)	-4.17	-0.259	0.892 (inactive)	0.712	-2.15	-0.807 (inactive)	-0.485 (inactive)	-0.428 (inactive)
CC(C)N1C(=O)C[C@@](C(=O)NC2CC2)(c2ccc([N+](=O)[O-])cc2)[C@H]1c1ccc(CO)cc1	-0.557	-0.693 (inactive)	0.616 (inactive)	-0.236 (inactive)	1.6 (inactive)	-0.437 (inactive)	0.209 (inactive)	0.167 (inactive)	0.499	0.236	0.65 (inactive)	0.396	-1.15	-1.81 (inactive)	0.254 (inactive)	0.529 (inactive)
[N-]=[N+]=Nc1ccccc1C[C@@]1(C(=O)N2CCOCC2)N=C(c2ccc(OCCCO)cc2)O[C@@H]1c1ccccc1	-0.339	-1.76 (inactive)	-0.967 (inactive)	-0.132 (inactive)	0.413 (inactive)	-0.0584 (inactive)	0.37 (inactive)	-0.0378 (inactive)	-0.0984	-0.09	0.111 (inactive)	0.765	-2.32	-5.84 (inactive)	-1.05 (inactive)	-1.34 (inactive)
O=C(NCc1ccc(F)cc1)[C@H]1C[C@H]2C(=O)NCC(=O)N2[C@H]1c1ccc(O)cc1	-1.15	0.407 (inactive)	0.0901 (inactive)	-0.0559 (inactive)	-0.0185 (inactive)	1.23 (inactive)	-0.42 (inactive)	-0.806 (inactive)	0.18	-0.294	0.981 (inactive)	0.842	-0.16	-1.87 (inactive)	-0.339 (inactive)	-0.45 (inactive)
CO[C@H]1O[C@H](CO)[C@@H](OC(=O)Nc2ccccc2)[C@H](OC(=O)c2cc3ccccc3[nH]2)[C@H]1OC(=O)c1cc2ccccc2[nH]1	-1.09	-0.388 (inactive)	-1.59 (inactive)	-0.49 (inactive)	0.125 (inactive)	-0.643 (inactive)	1.54 (inactive)	1.45 (inactive)	-1.64	0.246	2.41 (inactive)	0.783	-1.83	-4.4 (inactive)	-0.389 (inactive)	-0.562 (inactive)
C=CCNC(=O)[C@@H]1[C@H]2C(=O)O[C@H](c3ccccc3)[C@H](c3ccccc3)N2[C@H](c2ccc(OCCO)cc2)[C@@]12C(=O)N(C(=O)OCCOC)c1ccc(C#Cc3ccc(OC)cc3)cc12	-0.0068	1.21 (inactive)	0.279 (inactive)	-0.0464 (inactive)	2.08 (inactive)	2.57 (inactive)	-0.709 (inactive)	-0.73 (inactive)	0.725	0.102	0.448 (inactive)	0.589	-2.07	-0.573 (inactive)	0.0644 (inactive)	0.22 (inactive)
C=CCN1Cc2ccccc2[C@@H]2OC(c3ccc(OCCCO)cc3)=N[C@]2(CC=C)C1=O	0.151	-1.94 (inactive)	0.0504 (inactive)	-0.0817 (inactive)	0.314 (inactive)	-0.0316 (inactive)	0.997 (inactive)	0.64 (inactive)	-0.747	0.247	0.887 (inactive)	0.794	-2.08	-1.62 (inactive)	-0.675 (inactive)	-1.39 (inactive)
CCCCCCc1nc(Cc2cc(OC)c(OC)c(OC)c2)cc2c1[Si](C(C)C)(C(C)C)OC2	0.842	0.273 (inactive)	0.0456 (inactive)	-2.69 (inactive)	-0.215 (inactive)	-0.0979 (inactive)	-0.284 (inactive)	-0.279 (inactive)	-0.295	0.0009	0.181 (inactive)	0.0776	-2.67	-3.54 (inactive)	-1.16 (inactive)	-0.743 (inactive)
CCCCNC(=O)c1ccc(C#CC(C)(C)C)c(OC(C)=O)c1	0.111	-2.59 (inactive)	0.611 (inactive)	-1.14 (inactive)	-0.517 (inactive)	0.516 (inactive)	1.27 (inactive)	0.256 (inactive)	0.116	-0.283	0.0374 (inactive)	0.222	-1.74	-5.71 (inactive)	0.13 (inactive)	0.411 (inactive)
C=CCC(OC(C)=O)[C@@H]1[C@@H](N(Cc2cccc3ccccc23)C(=O)Cc2ccc(F)cc2)c2cc(OCCCO)ccc2N1C(=O)c1ccc2ccccc2c1 (some centres undefined)	0.921	0.274 (inactive)	0.697 (inactive)	0.339 (inactive)	-0.0057 (inactive)	0.036 (inactive)	0.655 (inactive)	0.83 (inactive)	0.276	0.34	-1.12 (inactive)	-0.277	-1.85	-1.39 (inactive)	-0.457 (inactive)	-0.395 (inactive)
COc1cc(NN2C(C(O)c3ccc(N(C)C)cc3)C=CC3C(=O)N(c4ccccc4)C(=O)C32)cc(OC)c1OC (centres undefined)	-1.16	0.744 (inactive)	-0.581 (inactive)	-1.1 (inactive)	0.794 (inactive)	-0.591 (inactive)	-0.0722 (inactive)	-1.45 (inactive)	-1.46	0.38	0.596 (inactive)	0.0721	-0.289	-4.2 (inactive)	0.111 (inactive)	-0.0651 (inactive)
CCCCCC1=C2CNC(C)(C(=O)OC)C=C2C(C)C1=O (centres undefined)	-0.901	2.3 (inactive)	-1.59 (inactive)	-0.455 (inactive)	1.06 (inactive)	1.18 (inactive)	-0.814 (inactive)	-0.193 (inactive)	-1.66	0.152	-0.22 (inactive)	-0.513	0.157	-5.3 (inactive)	1.37 (inactive)	1.45 (inactive)
C=CC[C@@]1(C(=O)NCCCOC)N=C(c2ccc(OCCCO)cc2)O[C@@H]1c1ccccc1N=[N+]=[N-]	1.06	-0.537 (inactive)	-0.394 (inactive)	1.05 (inactive)	-0.814 (inactive)	0.464 (inactive)	0.868 (inactive)	1.43 (inactive)	-0.137	0.598	0.05 (inactive)	0.516	-2.29	-6.15 (inactive)	-0.679 (inactive)	-0.6 (inactive)
COc1ccc([Si](C)(C)[C@@H]2[C@@H](CCO)O[C@]3(C(=O)N(Cc4ccccc4)c4ccc(N5CCOC5=O)cc43)[C@H]2C)cc1	-1.13	1.81 (inactive)	-2.51 (inactive)	-0.981 (inactive)	0.933 (inactive)	4.01 (inactive)	-0.957 (inactive)	-0.978 (inactive)	-2.79	0.0605	0.849 (inactive)	0.869	-2.79	-1.94 (inactive)	-1.29 (inactive)	-1.14 (inactive)
CN(C)C(=O)[C@@]1(Cc2ccccc2)N=C(c2ccc(OCCCO)cc2)O[C@H]1c1ccccc1	1.6	-1.92 (inactive)	0.857 (inactive)	-0.177 (inactive)	-0.345 (inactive)	0.319 (inactive)	0.0862 (inactive)	-0.146 (inactive)	1.16	-0.205	1.66 (inactive)	0.444	-1.58	-6.14 (inactive)	-0.499 (inactive)	-0.304 (inactive)
Cc1ccc(S[C@]2(C(=O)NCC(F)(F)F)CC(=O)N(Cc3cc(C(F)(F)F)cc(C(F)(F)F)c3)[C@@H]2c2ccc(CO)cc2I)cc1	1.02	-3.16 (inactive)	-1.99 (inactive)	-0.845 (inactive)	-0.522 (inactive)	-0.974 (inactive)	-0.301 (inactive)	-0.0582 (inactive)	-2.03	-0.325	1.46 (inactive)	0.981	-0.609	-2.68 (inactive)	0.427 (inactive)	0.684 (inactive)
CCCCCN1CC=CC23O[C@@H]4/C=C\CCC(C)OC(=O)C4[C@H]2C(=O)N(C(CO)C(C)C)[C@@H]3C1=O (some centres undefined)	0.713	-0.82 (inactive)	-0.502 (inactive)	-1.74 (inactive)	0.193 (inactive)	-0.116 (inactive)	0.451 (inactive)	0.236 (inactive)	1.41	0.0627	0.733 (inactive)	0.761	-1.07	-5.72 (inactive)	-0.584 (inactive)	-0.113 (inactive)
CCCC[C@@H](O)C1=C(COC)C[C@H]2C(=O)N(C)C(=O)[C@H]2[C@H]1CO	0.798	-3.7 (inactive)	-0.264 (inactive)	-1.43 (inactive)	1.04 (inactive)	-2.16 (inactive)	2.43 (inactive)	0.964 (inactive)	1.3	-0.109	-0.703 (inactive)	0.336	-0.68	-1.8 (inactive)	-0.476 (inactive)	0.0423 (inactive)
CCCC[C@@H](O)C1=C(COC)C[C@H]2C(=O)N(Cc3ccccc3)C(=O)[C@H]2[C@H]1CO	0.111	-1.22 (inactive)	-1.61 (inactive)	-0.401 (inactive)	-0.496 (inactive)	0.643 (inactive)	0.418 (inactive)	0.722 (inactive)	0.126	-0.0525	1.47 (inactive)	0.782	0.553	-4.13 (inactive)	-0.187 (inactive)	0.274 (inactive)
